Measured values as given in PubChem BioAssay.
Inconclusive results are not listed. Active and inactive are the calls of the source.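 How the source made its calls, unless noted: active means viability increase at or above a cutoff of the median across tested compounds plus 3 SD (cut at about 8.5% in these data, passing the limit was not always enough); inconclusive means some gains above the cutoff, reason not given; inactive means the rest.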

Columns and labels:
[1] = HUVEC growth inhibition – cell-based, human, primary screen (AID 575;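 active means viability at or below 30% in both replicate assays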;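 further: 100% = median of untreated cell wells with 0.1% DMSO on each plate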); details: HUVEC proliferation, CellTiter-Glo luminescence, 72 h; at 10 µM; stronger effect = lower value
[2] = H69AR cell proliferation blockers – human, duplicate replicates, primary screen (AID 580;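 active means viability at or under a set limit in both replicates, limit being median viability minus 3 SD, cut at about 48% in these data, passing the limit was not always enough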;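 further: 100% = mean luminescence of untreated wells and 0% = no signal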); details: H69AR lung tumor cells viability, ATP luminescence, 72 h; at 10 µM; stronger effect = lower value
[3] = MRP1 drug-resistance reversers in H69AR cells – cell-based, doxorubicin co-treatment, pilot screen (AID 601;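 active means viability loss from added drug above about 55%, and viability with drug at most 40%, in both replicates, limit read from the data, passing the limit was not always enough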); details: CellTiter-Glo, 72 h, at 10 µM; for differential viability (reversal): stronger effect = higher value
[4] = yeast transport mutant growth inhibition pilot in 384-well plates, post-Golgi transport modulator project (AID 636; in the data active means inhibition above about 31%); details: absorbance 615 nm, about 18 h, stronger effect = higher value
[5] = growth suppression of yeast trafficking mutant, preliminary HTS, modulators of trafficking downstream of Golgi apparatus project, 1536-format plate, OD 615 nm (AID 637; in the data active means inhibition above about 30%); details: yeast transport mutant growth, absorbance 615 nm, 18 h; stronger effect = higher value
[6] = S. cerevisiae growth inhibition in permissive medium (OD615), pilot counter-assay for S. cerevisiae lifespan shortening project, permissive growth control (AID 705;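 active means growth inhibition above 25% in both replicates, a cutoff set 3 SD above the mean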); details: OD615, 24 h, at 10 µM, stronger effect = higher value
[7] = S. cerevisiae growth inhibition in restrictive medium, OD615, pilot screen, restrictive growth control, yeast lifespan reduction project (AID 706;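 active means growth inhibition above a set limit, 3 SD over mean compound inhibition, in both replicates, cut at about 43% in these data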;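 further: modified DeaD lifespan yeast strain shifted to restrictive glucose medium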); details: OD615, 48 h, at 10 µM, stronger effect = higher value
[8] = doxorubicin toxicity protection in MRP-1 cells – H69AR cells, CellTiter-Glo, duplicate, MRP-1 activator project, pilot screen (AID 807); details: H69AR viability with doxorubicin, CellTiter-Glo luminescence; at 10 µM; stronger effect = higher value;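 further: compound pretreatment 18-22 h then 72 h combined with doxorubicin; 0% = doxorubicin alone and 100% = vehicle without doxorubicin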
[9] = viability of HCT116 without oncogenic beta-catenin – human colon tumor cells, pilot screen (AID 823;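 active means cell viability at or below a set limit in both duplicate runs, the limit being the all-compound median minus 4 SD, cut at about 23% in these data, passing the limit was not always enough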;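 further: 0% = wells killed by 20 µM Hyamine and 100% = untreated DMSO cell wells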); details: HCT116 beta-catenin knockout viability, CellTiter-Glo, 60 h; at 10 µM; stronger effect = lower value
[10] = viability of PTEN-null HCT116 cells – cell-based, HCT116 clonal line, CellTiter-Glo, pilot screen (AID 824;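 active means viability at or below 27.92% in each of two runs, the all-compound median minus 4 SD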;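 further: 0% = 20 µM Hyamine control and 100% = vehicle cell control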); details: HCT116 PTEN-deleted viability, 60 h, at 10 µM, stronger effect = lower value
[11] = RAM pathway blockade in budding yeast – dse1pr::URA3 reporter, 5-FOA selection, pilot screen (AID 869;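 active means inhibition over a set limit, the all-compound mean plus 3 SD, in both replicate runs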;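 further: 0% = DMSO wells with no growth and 100% = 10 µM 1-NA-PP1 with full growth; RAM network block rescues cells from 5-FOA so hits raise OD615 growth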); details: S. cerevisiae dse1pr::URA3 5-FOA growth, OD615, 2 d; at 10 µM; stronger effect = higher value; strain carries analog-sensitive mutant Cbk1 kinase
[12] = RAM signaling pathway blockade in yeast – S. cerevisiae, Pdr1DBD-CYC8 efflux-inhibited sensitized strain, primary screen (AID 1298;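 active means RAM network inhibition above 8.4% in each of two replicates, 3 SD over the compound average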;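 further: 0% = DMSO untreated cells without growth and 100% = 10 µM 1-NA-PP1 full growth; higher means more yeast growth rescued from 5-FOA killing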); details: S. cerevisiae cbk1-as DSE1-URA3 strain, 5-FOA growth OD615, 2 d; at 50 µM; stronger effect = higher value
[13] = H69AR cells + 2 uM doxorubicin, measured here: viability with 2 uM doxorubicin, stronger effect = lower value
[14] = H69AR cells, compound alone cytotoxicity

COc1ccc(C2C(C#N)=C(C)NC3=C2C(=O)CC(C)(C)C3)c(OC)c1 (centres undefined)
71.8%: viability [3, 13]
95.3%: viability [3, 14]
inactive: viability [1] 88.9% | viability [2] 95.3% | differential viability (reversal) ([3]; H69AR cells + 2 uM doxorubicin) 23.5% | inhibition [4] -1.3% | inhibition [5] -2.7% | growth inhibition [6] -22.8% | growth inhibition [7] -14.1% | viability increase [8] -1.62% | viability [9] 97.6% | viability [10] 91.4% | inhibition [11] 0.825% | RAM network inhibition [12] 1.94%

O=c1cc(-c2ccco2)oc2ccc(Cl)cc12
inactive: viability [1] 111% | viability [2] 98.4% | differential viability (reversal) ([3]; H69AR cells + 2 uM doxorubicin) 12.5% | inhibition [4] -2.6% | inhibition [5] 4.76% | growth inhibition [6] -19.4% | growth inhibition [7] -2.54% | viability increase [8] -2.08% | viability [9] 96.9% | viability [10] 98.2% | inhibition [11] 0.61% | RAM network inhibition [12] 6.02%
98.4%: viability [3, 14]
85.9%: viability [3, 13]

COc1cccc2cc(C(=O)Nc3cccnc3N3CCOCC3)c(=O)oc12
inactive: viability [1] 101% | viability [2] 94.3% | differential viability (reversal) ([3]; H69AR cells + 2 uM doxorubicin) 10.1% | inhibition [4] -4.03% | inhibition [5] 3.65% | growth inhibition [6] -8.22% | growth inhibition [7] -21.8% | viability increase [8] -3.74% | viability [9] 101% | viability [10] 98.8% | inhibition [11] 3.31% | RAM network inhibition [12] 1.45%
94.3%: viability [3, 14]
84.2%: viability [3, 13]

COC(=O)C1CCN(C(=O)CSc2nnc(-c3ccncc3)o2)CC1
81.8%: viability [3, 14]
inactive: viability [1] 101% | viability [2] 81.8% | differential viability (reversal) ([3]; H69AR cells + 2 uM doxorubicin) -7.18% | inhibition [4] 1.43% | inhibition [5] 19.1% | growth inhibition [6] -0.605% | growth inhibition [7] -6.21% | viability increase [8] 1.44% | viability [9] 102% | viability [10] 102% | inhibition [11] 1.91% | RAM network inhibition [12] -1.1%
89%: viability [3, 13]

O=C(NCCN1CCN(c2ccccc2)CC1)c1ccc(NC(=O)C2CCCO2)cc1 (centres undefined)
inactive: viability [1] 96.9% | viability [2] 108% | differential viability (reversal) ([3]; H69AR cells + 2 uM doxorubicin) 8.13% | inhibition [4] -3.82% | inhibition [5] -0.48% | growth inhibition [6] -5.63% | growth inhibition [7] -8.76% | viability increase [8] -1.13% | viability [9] 95.6% | viability [10] 101% | inhibition [11] 1.66% | RAM network inhibition [12] 2.86%
108%: viability [3, 14]
100%: viability [3, 13]

CCc1cc2c(NCCC(=O)O)ncnc2s1
91.7%: viability [3, 13]
97.6%: viability [3, 14]
inactive: viability [1] 83.3% | viability [2] 97.6% | differential viability (reversal) ([3]; H69AR cells + 2 uM doxorubicin) 5.87% | inhibition [4] -3.51% | inhibition [5] -0.48% | growth inhibition [6] -7.78% | growth inhibition [7] -13.1% | viability increase [8] -1.99% | viability [9] 101% | viability [10] 99.6% | inhibition [11] 3.42% | RAM network inhibition [12] 2.49%

Cc1ccc(-c2cc(C(F)F)nc(N3CCC(C)CC3)n2)cc1
91.1%: viability [3, 14]
inactive: viability [1] 85.7% | viability [2] 91.1% | differential viability (reversal) ([3]; H69AR cells + 2 uM doxorubicin) 1.39% | inhibition [4] -4.47% | inhibition [5] 1.75% | growth inhibition [6] 3.35% | growth inhibition [7] 6.11% | viability increase [8] 1.95% | viability [9] 100% | viability [10] 101% | inhibition [11] 2.67% | RAM network inhibition [12] 6.64%
89.7%: viability [3, 13]

COc1cc2[nH]c(=O)n(CCCCCC(=O)NCCCN3CCCC3=O)c(=O)c2cc1OC
inactive: viability [1] 103% | viability [2] 104% | differential viability (reversal) ([3]; H69AR cells + 2 uM doxorubicin) 11.6% | inhibition [4] -5.39% | inhibition [5] -0.32% | growth inhibition [6] -1.87% | growth inhibition [7] -4% | viability increase [8] 1.13% | viability [9] 103% | viability [10] 104% | inhibition [11] 1.91% | RAM network inhibition [12] 6.37%
92.9%: viability [3, 13]
104%: viability [3, 14]

Cc1ccc(C)c(NC(=O)C2CCC(C)(C(=O)O)C2(C)C)c1 (centres undefined)
97.8%: viability [3, 14]
92.1%: viability [3, 13]
inactive: viability [1] 98.8% | viability [2] 97.8% | differential viability (reversal) ([3]; H69AR cells + 2 uM doxorubicin) 5.67% | inhibition [4] 2.08% | inhibition [5] -0.79% | growth inhibition [6] -12.8% | growth inhibition [7] -13.8% | viability increase [8] -1.13% | viability [9] 97% | viability [10] 99% | inhibition [11] 0.355% | RAM network inhibition [12] 0.93%

N#C/C(C(=O)c1ccccc1)=C1/CCCN1
inactive: viability [1] 95.8% | viability [2] 97.2% | differential viability (reversal) ([3]; H69AR cells + 2 uM doxorubicin) 5.69% | inhibition [4] -1.04% | inhibition [5] 5.08% | growth inhibition [6] -10.5% | growth inhibition [7] -8.62% | viability increase [8] 2.34% | viability [9] 108% | viability [10] 105% | inhibition [11] 1.44% | RAM network inhibition [12] 1.34%
91.5%: viability [3, 13]
97.2%: viability [3, 14]

CCCN1CCN(C(=O)c2cn(CC(C)C)c(=O)c3cc(OC)c(OC)cc23)CC1
78%: viability [3, 14]
inactive: viability [1] 93.1% | viability [2] 78% | differential viability (reversal) ([3]; H69AR cells + 2 uM doxorubicin) -0.945% | inhibition [4] -4.74% | inhibition [5] 4.92% | growth inhibition [6] -19.2% | growth inhibition [7] -0.27% | viability increase [8] -2.46% | viability [9] 100% | viability [10] 88.4% | inhibition [11] 2.42% | RAM network inhibition [12] 2.08%
78.9%: viability [3, 13]
